# In the library only some 7.5% were active in any assay of this set; here they are far more common.
# RORgamma inh = blocks mouse ROR gamma transcriptional activity | Drosophila S2 Gal4-RORgamma UAS-luciferase reporter, 20 h | Potency, µM (doses to about 53.6 µM), for inactives: top-dose activity change, negative = inhibition, actives largely listed as inhibitors | 310,000 tested, 5.4% active | AID 2551; note: potency is the fitted concentration of half-maximal effect; nearly all actives have a fitted effect of over 60% in size
#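 Drosophila S2 cells stably expressing Gal4-DBD/mouse RORγ fusion under metallothionein promoter plus UAS-luciferase; compound 1 h, then 700 uM CuSO4 induction for 20 h at ambient temperature; inhibition read as reduced luminescence.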
# ELG1 DNA repair = inhibitors of ELG1-dependent DNA repair in HEK293T cells; HEK293T ELG1-luciferase reporter, luminescence, 16 h; DNA damage induced by 5-fluorouridine; Potency, µM (titrated, usually from 46.1 µM), for the others: top-dose activity change, negative = inhibition, actives largely listed as inhibitors; 330,000 tested, 2.3% active; AID 504467; note: potency is the fitted concentration of half-maximal effect; nearly all actives have a fitted effect of over 55% in size
#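 HEK293T cells expressing luciferase-tagged ELG1 (2,000/well) received 5-Fluorouridine plus compound or DMSO for 16 hr at 37 °C. Luciferase was read by ONE-Glo luminescence after 30 min at room temperature.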
# B2AR arrestin = recruits beta-arrestin to the human beta2-adrenergic receptor; P07550; beta-arrestin recruitment to beta2AR, cell-based reporter; Potency, µM (doses to about 46.1 µM), without a hit: at the highest dose activation, hits mostly activators; 330,000 tested, 0.02% active; AID 492947;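 note: potency is the fitted concentration of half-maximal effect; 0% = DMSO controls and full agonism = EC100 isoproterenol or metaproterenol; nearly all actives have a fitted effect of over 65% in size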
# VP16 counter = counter-screen for ROR gamma inhibitors: Gal4-VP16 reporter; 310,000 tested, 3.5% active; Drosophila S2 Gal4-VP16 UAS-luciferase, luminescence, 20 h; Potency, µM (series often up to 53.6 µM), without a hit: at the top dose activity, negative = inhibition, usual class: inhibitors;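 note: Gal4-VP16 expression switched on by copper sulfate through the metallothionein promoter; potency is the fitted concentration of half-maximal effect; nearly all actives have a fitted effect of over 50% in size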
# TSHR antag = human thyrotropin receptor antagonism; P16473; TSHR-expressing cells, TSH-stimulated cAMP HTRF, 2 h; hits give low values; activity change, negative = inhibition, % at 11.5 µM; 330,000 tested, 0.2% active; AID 504810;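 active = activity change below a set negative limit, meaning inhibition stronger than a set level, cut at about -70% in these data; inconclusive = activity change between two set negative limits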
# Target sequence (P16473 whole entry, looked up): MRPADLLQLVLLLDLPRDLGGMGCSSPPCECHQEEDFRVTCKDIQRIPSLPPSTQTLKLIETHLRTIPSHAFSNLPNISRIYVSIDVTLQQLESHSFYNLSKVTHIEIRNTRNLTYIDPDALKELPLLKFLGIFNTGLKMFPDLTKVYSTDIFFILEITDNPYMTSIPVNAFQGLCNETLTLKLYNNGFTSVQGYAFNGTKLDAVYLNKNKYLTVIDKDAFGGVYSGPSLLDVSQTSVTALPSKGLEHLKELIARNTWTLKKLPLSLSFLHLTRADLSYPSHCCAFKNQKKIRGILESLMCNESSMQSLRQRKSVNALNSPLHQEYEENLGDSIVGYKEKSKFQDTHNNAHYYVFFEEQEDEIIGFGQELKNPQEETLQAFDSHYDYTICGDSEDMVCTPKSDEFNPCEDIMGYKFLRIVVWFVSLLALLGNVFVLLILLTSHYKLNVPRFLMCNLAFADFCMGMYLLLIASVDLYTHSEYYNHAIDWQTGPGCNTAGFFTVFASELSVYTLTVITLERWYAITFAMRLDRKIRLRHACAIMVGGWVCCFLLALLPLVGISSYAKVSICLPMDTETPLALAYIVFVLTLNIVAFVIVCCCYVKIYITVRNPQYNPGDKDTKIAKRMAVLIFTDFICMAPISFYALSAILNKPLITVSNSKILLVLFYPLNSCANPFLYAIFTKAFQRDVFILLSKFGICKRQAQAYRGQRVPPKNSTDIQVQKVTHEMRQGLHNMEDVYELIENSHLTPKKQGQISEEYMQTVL
#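 Antagonism was scored as loss of TSH-driven cAMP in TSHR cells, stimulated with 4nM TSH (EC80) for 2 hours at 37 deg C and detected by homogeneous HTRF competition immunoassay.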
# Active calls of the source: *; ? = inconclusive; . = no result given; ! = not active in a repeat; [ ] = remark or other dose. Unless noted, calls come from the whole dose curve; as a rule, active = well fitted curve in the direction sought with a large enough effect; inconclusive = small, poorly fitted or top-dose-only effect, or another doubt; inactive = no such curve, though single readings can be large; an effect the other way counts as inactive or inconclusive. Unless noted, % is set by controls: 0 for no effect and ±100 for the full control effect.
SMILES,RORgamma inh,ELG1 DNA repair,B2AR arrestin,VP16 counter,TSHR antag
Cc1ccc(C23CC4CC(CC(C(=O)N5CCN(C)CC5)(C4)C2)C3)cc1,-2%,9%,0%,0%,-4
Cn1c(CCNC(=O)c2ccco2)nc2cc(NC(=O)c3ccccc3Cl)ccc21,0%,?,0%,20%,-2
Cc1ccccc1OCC(=O)N/N=C/c1cccn1C,8.9µM*,-6%,0%,0%,-5
Cc1ccc(N(CC(=O)NCc2ccccc2)S(=O)(=O)c2c(C)noc2C)cc1,3%,9%,0%,-4%,5
CC1(C)CCc2c([nH]c3ccccc3c2=O)O1,-34%,-4%,0%,9%,11
CCC(C)NCC(=O)Nc1cc(S(=O)(=O)N(CC)c2ccccc2)ccc1Cl (stereo unspecified),?,-12%,0%,-10%,-3
COc1cc(/C=N/NC(=O)c2ccc3c(c2)OCCO3)c(Br)c(Br)c1O,13%,?,-1%,-2%,-7
COc1ccc(OC)c(-c2oc3ccccc3c(=O)c2O)c1,7.1µM*,-26%,-1%,-28%,-34
CCc1ccc(OCC2c3cc(OC)c(OC)cc3CCN2C(=S)NC)cc1 (stereo unspecified),11µM*,?,0%,6%,-7
C#CCOn1c(-n2nc(C)cc2C)nc2ccccc2c1=O,11µM*,12%,-1%,?,25
CCC(CC)C(=O)NCc1ccc2c(c1)cc(C)n2C,-2%,-5%,-1%,-4%,-3
COc1ccc(NC(=O)c2oc3ccccc3c2NC(=O)c2ccco2)c(OC)c1,-4%,?,0%,9%,-45
COc1ccc(CNC(=O)c2cc3c(C)nc4ccccc4c3o2)c(OC)c1,?,5.8µM*,0%,?,-38
CN(C)CCCN(C(=O)COc1ccc(Cl)cc1)c1nc2cc3c(cc2s1)OCO3,11µM*,22%,4%,?,-3
Cc1ccccc1OCc1nc2ccccc2c(=O)n1/N=C/c1ccco1,-10%,?,-1%,-1%,-5
C=CCNC(=S)N/N=C(\C)c1ccc(OC)cc1,0.71µM*,?,0%,1.1µM*,-1
Cc1onc(-c2c(Cl)cccc2Cl)c1C(=O)Nc1nccs1,10µM*,23µM*,-1%,?,-7
Cc1oc(-c2ccc(-c3ccccc3)cc2)nc1CN(CCO)C(C)C,7.9µM*,?,0%,?,2
CC(=O)c1cccc(NC(=S)NC(=O)c2ccc(C)cc2Cl)c1,11µM*,?,7%,13µM*,-10
CCOc1c(OC(C)=O)ccc(/C=C/c2ccc3cccc(OC)c3n2)c1[N+](=O)[O-],?,-14%,0%,-5%,3
COc1cccc([C@@H]2Oc3ccc(Br)cc3C(=O)[C@H]2OC(=O)NCc2ccco2)c1,?,.,.,-16%,.
C=CCC(O)(C#Cc1ccccc1)c1ccccc1 (stereo unspecified),27%,.,.,5%,.
CCCCNc1c2c3c(cccc3n(C)c1=O)C(=O)c1ccccc1-2,?,16µM*,0%,0%,-23
Cc1cc(C)c(CN2CCN(C(=O)Cn3cnc4c(NCc5ccccc5)ncnc43)CC2)c(C)c1,.,1µM*,0%,.,-34
O=C(CCC(=O)Nc1nnc(C2CCCCC2)s1)Nc1ccccc1,4%,21%,0%,11%,4
SMILES,RORgamma inh,ELG1 DNA repair,B2AR arrestin,VP16 counter,TSHR antag
Cc1cccc(Nc2nc(-c3sc(C)nc3C)cs2)c1,?,?,0%,?,-24
C=C1c2ccccc2O[C@H](C(=O)OCC)[C@@H]1C1CCCCC1 (tested in a mixture with another compound),8%,.,.,0%,.
[O-][N+]1=c2ccc(Nc3ccccc3)cc2=NC12CCCCC2,10µM*,?,-1%,13µM*,-14
CC(C)C1Cc2c(sc3[nH]c(=S)n(Cc4ccccc4)c(=O)c23)CO1 (stereo unspecified),0.45µM*,0%,0%,0.56µM*,-5
Cc1cccc(NC(=O)c2nc[nH]c2C(=O)N2CCN(C(=O)OC(C)(C)C)CC2)c1,.,-28%,0%,.,3
NNc1nc2ccccc2nc1C(F)(F)F,-44%,?,0%,-1%,3
CCCCn1c(=N)n(CC(=O)c2ccc([N+](=O)[O-])cc2)c2ccccc21,1.3µM*,20%,0%,-17%,-3
O=C(NC(=S)Nc1ccc2c(c1)OCO2)c1ccc(Cl)cc1,5µM*,?,-1%,5.6µM*,6
CC(C)=CCOc1ccc(/C=C/C(=O)c2ccc(OCC=C(C)C)cc2OCC(=O)O)cc1,?,.,.,-20%,.
COc1ccc2c(c1)C(=O)[C@H](O)[C@@H](c1ccc(OC)c(Br)c1)O2,7.1µM*,-20%,4%,13µM*!,-16
S=C(Nc1ccc(Cl)c(Cl)c1)NC1CCCCC1,2.5µM*,?,0%,5.6µM*,-42
O=C(CC1Sc2ncnn2C1=O)Nc1ccc(Br)cc1 (stereo unspecified),?,5%,0%,25µM*,2
Cc1ccccc1NC(=O)Cc1nc(COC(=O)C(C)C)cs1,-5%,10%,-1%,-5%,-7
CCCC(=O)OC1(C(=O)CO)CCC2C3CCC4=CC(=O)CCC4(C)C3C(O)CC21C (stereo unspecified),10%,.,.,-1%,.
CN(c1ccccc1)S(=O)(=O)c1cccc(C(=O)NCC(=O)Nc2ccc(F)c(F)c2F)c1,.,?,0%,.,.
CC(=O)C1=C(C)NC(SCC(=O)c2ccc(F)cc2)=C(C#N)C1c1ccco1 (stereo unspecified),17%,?,0%,4%,-17
CN1CCN(C(=O)/C=C/c2cn(-c3ccccc3)nc2-c2ccc3c(c2)OCCO3)CC1,-21%,10µM*,0%,-2%,-9
COc1ccc(N(CC(=O)NCCC2=CCCCC2)S(=O)(=O)c2ccc(C)cc2)cc1OC,-11%,15µM*,0%,19%[10 µM],-1
O=C1[C@H]2[C@H]3[C@H](O)[C@H](O)C/C(=N/OC[C@@H](O)COCc4ccco4)[C@H]3CC[C@@H]2C(=O)N1C1CCCCC1,9%[10 µM],.,.,-12%[10 µM],.
O=C(NC(NC(=S)Nc1c(Cl)cc(Cl)cc1Cl)C(Cl)(Cl)Cl)OCc1ccccc1 (stereo unspecified),7.1µM*,-19%,0%,5.6µM*,-32
